Source: PubChem (several laboratories)
Sampled rows, rich in hits. Any-hit rate of the full collection: about 6.2%.
AI-2 QS mod: modulators of Vibrio harveyi AI-2 quorum sensing system | Vibrio harveyi JMH597 AI-2 luminescence/OD600 ratio, 9 h; hits give low values; strain lacks LuxN and CqsS sensors; 0 = neutral-control median | activity change, % at 7.5 µM | 300,000 compounds, 0.4% hits | AID 2094; in the data active means activity change below about -75%, passing the limit was not always enough;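 further: luminescence divided by OD600 gain over 9 h not by final OD600 alone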
Mot1-301 SUMO: SUMOylation pathway inhibition by Mot1-301 growth rescue | S. cerevisiae Mot1-301 growth rescue, ATP luminescence, 38.5C; percent above DMSO median, 100 means doubled | growth rescue, % at 18.8 µM | 320,000 compounds, 1% hits;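 active means every valid replicate shows activation above 250% relative to neutral control wells; inactive means the rest, any valid replicate at or below 250%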;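 further: OY570 slx delta 5 strain wells were the positive control but not used for scaling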
NTR1 agonist: NTR1 (human) agonism; NTR1-U2OS beta-arrestin-GFP spot imaging, agonist mode; activation, % at 20 µM; 330,000 compounds, 0.17% hits;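 active means activation at or above 40% of the spot to cytoplasm intensity ratio, with at least 20 cells analyzed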;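 further: 0% = DMSO without peptide and 100% = 100 nM NTR1 peptide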
Cardio protect: protects H9c2 cardiomyocytes from peroxide injury; H2O2 injury protection, ATPLite, 2 h; protection from H2O2 cell death, % at 20 µM; 360,000 compounds, 0.63% hits; AID 588492;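 active means compounds giving at least 50% protection of heart cells from peroxide-induced death in the single-dose screen, raw or plate-pattern-corrected value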;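 further: 0% = DMSO wells with peroxide and 100% = DMSO wells without peroxide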
AHR activator: human AHR activation. activation, % at 5 µM. 320,000 compounds, 2.5% hits. AHR-responsive luciferase reporter cells, luminescence; in the data active means activation above about 47%;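 further: 0% = vehicle wells and 100% = reference agonist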
Target sequence (P35869 whole entry, looked up): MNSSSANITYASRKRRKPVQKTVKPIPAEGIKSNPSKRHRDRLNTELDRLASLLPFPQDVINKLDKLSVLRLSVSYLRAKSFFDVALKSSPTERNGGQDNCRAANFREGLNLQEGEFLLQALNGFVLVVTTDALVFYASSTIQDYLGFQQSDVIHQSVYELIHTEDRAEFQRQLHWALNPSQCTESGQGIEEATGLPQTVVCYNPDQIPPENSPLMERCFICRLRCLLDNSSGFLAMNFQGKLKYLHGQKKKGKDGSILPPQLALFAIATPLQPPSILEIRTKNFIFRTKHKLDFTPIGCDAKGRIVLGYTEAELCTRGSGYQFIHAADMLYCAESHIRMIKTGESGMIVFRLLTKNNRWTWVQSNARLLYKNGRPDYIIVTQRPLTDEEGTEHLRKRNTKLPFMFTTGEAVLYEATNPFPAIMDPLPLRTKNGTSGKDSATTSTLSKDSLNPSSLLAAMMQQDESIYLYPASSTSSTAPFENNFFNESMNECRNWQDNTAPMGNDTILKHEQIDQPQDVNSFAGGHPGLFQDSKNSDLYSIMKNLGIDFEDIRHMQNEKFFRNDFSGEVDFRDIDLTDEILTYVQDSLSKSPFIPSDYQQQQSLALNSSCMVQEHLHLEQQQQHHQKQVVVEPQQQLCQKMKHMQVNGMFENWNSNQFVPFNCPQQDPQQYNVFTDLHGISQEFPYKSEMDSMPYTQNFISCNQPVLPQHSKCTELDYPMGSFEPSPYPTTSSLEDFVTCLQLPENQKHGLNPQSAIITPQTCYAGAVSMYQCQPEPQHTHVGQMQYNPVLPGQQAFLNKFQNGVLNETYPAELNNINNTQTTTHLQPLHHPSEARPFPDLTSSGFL
GRIN3A LBD mod: modulates the human NR3A ligand-binding domain | AID 1259313 | NR3A LBD differential scanning fluorimetry, Tm shift; 0% = protein alone, 100% = glycine-bound protein | 340,000 compounds, 2.5% hits | Tm shift relative to glycine control, % at 25 µM;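 active means melting temperature shift of at least 10% of the positive control shift, at one fixed dose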
Active calls of the source: *; x = no result shown; + = active, no number; ! = not confirmed by another sample.

SMILES | AI-2 QS mod | Mot1-301 SUMO | NTR1 agonist | Cardio protect | AHR activator | GRIN3A LBD mod
CCCN(CCC)Cc1c(C(=O)N/N=C/C(C)=C\c2ccccc2)nnn1-c1nonc1N | 22 | 332 | 4 | -16 | -9 | 1
CCOc1ccc(-c2nnc(-c3ccncc3)o2)cc1 | 11 | -9 | -1 | -14 | 61* | -4
CCOc1ccc(S(=O)(=O)Nc2nc3ccccc3nc2Nc2ccc(N3CCOCC3)cc2)cc1 | 5 | 10 | 1 | -10 | 11 | 15*
OCC1OC(n2cnc3c(NCc4ccccc4O)ncnc32)C(O)C1O (stereo not drawn) | x | x | x | 2 | x | -2
CCC(C)NC(=O)Cn1ccc2cc(S(=O)(=O)N3CCCCCC3)ccc21 (stereo not drawn) | 12 | -4 | 0 | -3 | 1 | 1
C=CCOc1nc(-c2ccncc2)nc2ccccc12 | 6 | 1 | 1 | 1 | 52* | 2
Cc1c(C(=O)NCCC#N)sc(=O)n1Cc1ccc(C(=O)N(C)C)cc1 | x | x | x | -1 | x | x
CC1=C(C(=O)OC2CCC(C)CC2)C(c2ccc(O)c([N+](=O)[O-])c2)NC(=O)N1 (stereo not drawn) | 44 | -1 | 1 | 3 | 2 | 1
CC(C)n1c(=O)c2ccccc2n1Cc1cn(-c2ccccc2)nn1 | x | x | x | -3 | x | x
COc1ccc(NC(=O)CC2C(=O)N(c3ccc(OC)cc3)C(=S)N2NC(=O)c2cccc(F)c2)cc1 (stereo not drawn) | 23 | -13 | 1 | 4 | 2 | -1
O=C1COc2ccc(-c3n[nH]c(=O)c4ccccc34)cc2N1 | 36 | -6 | -1 | 59* | -2 | 1
CC(C)c1cccc(-c2ccc3c(c2)S(=O)(=O)c2cccc(C(=O)O)c2C3=O)c1 | x | 9 | 1 | 4 | 3 | 24*
O=C1c2cccc3cc([N+](=O)[O-])cc(c23)C(=O)N1CCN1CCCC1 | 20 | x | 2 | 9 | x | -1
Cc1cc(C)n(-c2ccc(C(=O)Nc3ccc(S(=O)(=O)NCc4ccco4)cc3)cc2)n1 | 26 | 6 | 1 | -38 | 34 | 17*
COc1cc(/C=N/Nc2ccc(C(F)(F)F)cn2)ccc1O | 17 | + | 3 | -2 | 6 | 30*
Cc1cc(O)c(C(C)C)cc1NC(=O)Nc1ccc([N+](=O)[O-])cc1 | x | x | x | -10 | x | -3
Cc1ccc(Cl)cc1NC(=O)c1cc2ccccc2cc1O | 19 | -8 | 18 | -22 | -5 | 30*
O=C(Nc1ccc2sccc2c1)c1ccc(Cl)s1 | 3 | 151 | -3 | -6 | 43 | 23*
CN(C(=O)c1cccnc1)c1nnc(-c2cnccn2)s1 | 8 | 1 | -2 | 8 | 3 | 2
Cc1ccc(C(=O)N(C)CCOc2ccccc2)cc1S(=O)(=O)N1CCCCC1 | x | -8 | 0 | -5 | 1 | 7
O=C(Nc1cccc(Cl)c1)Nc1ccc(Br)cc1F | 24 | 325 | 17 | -28 | -3 | 21*
Cc1ccc(C(=O)OCC(=O)c2c(N)n(C)c(=O)n(C)c2=O)cc1S(=O)(=O)N1CCCCC1 | 38 | 9 | 0 | -4 | -2 | 10*
COc1ccccc1C(CNC(=O)CN1C(=O)NC(C)(c2ccc3ccccc3c2)C1=O)N1CCCC1 (stereo not drawn) | x | x | x | 12 | x | 1
CSc1nnc(C)c(/C=C/Nc2ccc(Cl)cc2)n1 | 10 | -7 | 0 | 3 | 50* | -7
COc1ccc(/C=C/C(=O)NC(=S)Nc2ccc(Br)cn2)cc1 | -5 | -1 | 0 | -2 | 8 | 25*
SMILES | AI-2 QS mod | Mot1-301 SUMO | NTR1 agonist | Cardio protect | AHR activator | GRIN3A LBD mod
COc1cc2oc(=O)cc(-c3cccc(-c4ccc(C(F)(F)F)cc4)c3)c2c(OC)c1OC | x | x | 7 | -14 | x | 17*
Cc1cc(-c2ccccc2)nc(Cl)c1C#N | 5 | 2 | 0 | -4 | 76* | 2
C=CCNC1=C(Cl)C(=O)c2ccccc2C1=O | -7 | 37 | 1 | -12 | 52* | -1
CCC(=O)NC(c1cccs1)c1cc([N+](=O)[O-])c2cccnc2c1OC (stereo not drawn) | x | x | x | 16 | x | x
CNC(C)C#Cc1ccc2c(=O)c3c(OC)cccc3oc2c1 (stereo not drawn) | 28 | -18 | 0 | x | 97* | x
O=C(Cc1n[nH]c(=O)c2ccccc12)OCC(=O)N(Cc1ccccc1)Cc1ccccc1 | 6 | -10 | 4 | 46 | 1 | -1
COc1ccccc1C(=O)Nc1sc2c(c1C#N)CCC2 | 18 | 1 | 1 | -5 | 22 | 5
CC(C)=CCOc1c2ccoc2cc2oc(=O)ccc12 | 7 | 15 | -1 | 3 | 51* | -2
CC(=O)c1ccc(N2CCN(C(=O)c3cc(-c4cccnc4)nc4ccc(Br)cc34)CC2)cc1 | 11 | 0 | 13 | 53* | 6 | -5
Cc1c(OCC(=O)NCCN2CCOCC2)ccc2c1oc(=O)c1ccccc12 | 20 | 11 | 3 | 61* | -2 | 4
O=c1c2ccccc2c(/C=N/c2ncn[nH]2)c(O)n1Cc1ccccc1 | 8 | -14 | 16 | 8 | 13 | 15*!
COc1cccc(C(=O)NCCS(=O)(=O)N2CCN(c3ccccc3)CC2)c1OC | x | x | x | -2 | x | x
Cc1cc(C(=O)Nc2sc(C)c(C)c2C#N)no1 | 4 | 29 | -1 | 0 | 17 | -1
O=C(NC1CCCCC1)c1cccnc1Sc1ccccc1 | 9 | 0 | 0 | -4 | -1 | -4
Cc1cc(OC(F)F)ccc1NC(=O)Nc1ccc2c(c1)OCO2 | 16 | -13 | 0 | 10 | 66* | -12
Cc1cc(C)n(CCNC(=O)C2CCC(=O)N(Cc3ccc(Cl)cc3)C2)n1 (stereo not drawn) | 12 | 2 | 1 | -1 | 2 | -1
CCCCN(C(=O)CSc1nn(-c2ccc(F)cc2)c(=S)s1)c1c(N)n(CCCC)c(=O)[nH]c1=O | x | -24 | 3 | 2 | 31 | -4
CSc1sc(C(=O)NN)c2c1C1(CCC2)SCCS1 | x | -2 | 1 | 25 | 32 | 0
CCOc1ccccc1NC(=O)C(OC(=O)c1cc(C)oc1C)c1ccccc1 (stereo not drawn) | 19 | -10 | 2 | -18 | 7 | -2
C/C(CCc1oc2ccc(Br)cc2c1-c1ccc(C)o1)=N/O | 17 | -2 | 8 | -9 | 56* | -12
